Measurements published in PubChem BioAssay AID624417 (National Center for Advancing Translational Sciences (NCATS), 2012).
Among all 410,000 compounds or so, about 6,400 (1.6%) were called active. Where a call stands in place of a potency, no number is given. Not shown: some 20% with an inconclusive outcome. The full list was thinned out, with actives kept by preference. Values without a mark were called inactive. The call rests on the fitted dose curve; in most records, active means well fitted inhibition curve with a large enough effect; inconclusive means small, poorly fitted or top-dose-only effect; inactive means no such curve, though single readings can be large or run the other way. Peptide text beside a SMILES is read from it. * marks the point of attachment. Bz = O=C(c1ccccc1)*
Further: nearly all actives have a fitted effect of over 55% in size.
Potency means the concentration at half of the fitted maximal effect.

The molecules below were run against Glucagon-like peptide 1 receptor (Homo sapiens) (UniProt P43220) (assay: qHTS of GLP-1 Receptor Inverse Agonists (Inhibition Mode)). Details: HEK293 GLP-1R CRE-luciferase, luminescence, 24 h, GLP-1R form is constitutively active; series mostly up to 38.3 µM.
Glucagon-like peptide 1 receptor (Homo sapiens), sequence (P43220 whole entry, looked up): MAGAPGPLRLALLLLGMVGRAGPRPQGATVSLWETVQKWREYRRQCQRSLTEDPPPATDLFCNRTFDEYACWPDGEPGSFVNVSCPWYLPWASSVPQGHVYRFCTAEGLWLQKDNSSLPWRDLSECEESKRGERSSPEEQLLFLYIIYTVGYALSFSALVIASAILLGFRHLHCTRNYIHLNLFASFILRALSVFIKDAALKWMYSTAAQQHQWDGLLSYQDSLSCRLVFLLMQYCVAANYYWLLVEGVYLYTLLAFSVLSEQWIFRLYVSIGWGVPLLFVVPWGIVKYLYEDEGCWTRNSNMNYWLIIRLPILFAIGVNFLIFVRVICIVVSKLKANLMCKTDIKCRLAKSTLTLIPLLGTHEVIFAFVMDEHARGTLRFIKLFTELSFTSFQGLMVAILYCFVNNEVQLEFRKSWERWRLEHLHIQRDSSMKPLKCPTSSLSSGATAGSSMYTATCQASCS
In short: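 Using stably transfected HEK293 (constitutively active GLP-1R, cAMP-luciferase reporter), compounds were incubated 24 hr and luciferase measured by luminescence.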
With COc1ccc(NC(=O)c2sc(=O)n(Cc3ccc(S(=O)(=O)N(C)C)cc3)c2C)cc1 the Potency was “inactive”. For CCOc1ccc2[nH]c(=S)sc2c1, the Potency was “inactive”. In the case of O=C(O)/C=C/C(=O)NNc1ccc([N+](=O)[O-])cc1, the Potency is reported as 8.91 µM (active). With Cc1cccnc1NC(=O)CSc1nnc(COc2ccc(C(C)C)cc2)n1C the Potency was “inactive”. For CCCN(CC1COc2ccccc2O1)C(=S)Nc1ccc(C)cc1 (stereo unspecified), the Potency was 11.2 µM (active). CC(C)CN1C(=O)CN(S(C)(=O)=O)CC1(C)C(=O)NCc1ccccc1 (stereo unspecified) was tested, and the Potency was “inactive”. O=C(NCc1ccc2c(c1)CCN2C(=O)c1ccccc1)c1ccccc1 was tested, and the Potency was “inactive”. For Cn1nc(-c2ccccc2)c(CO)c1Sc1ccccc1, the Potency was “inactive”. In the case of Cc1oc2c(F)c(F)c(F)c(F)c2c1S(=O)(=O)Nc1cccc(C(F)(F)F)c1, the Potency is reported as 3.98 µM (active). For O=C(NC(Cc1ccccc1)C(=O)N1CCCC1C(=O)O)c1ccccc1 (stereo not drawn) (Bz-Phe-Pro-OH; configuration not given here), the Potency was “inactive”. In the case of CCC(Oc1ccccc1)C(=O)OCC(=O)Nc1c(C)nn(-c2ccccc2)c1C (stereo unspecified), the Potency is reported as “inactive”. CC1(C(=O)NS(=O)(=O)Cc2cccc(Cl)c2)CCN1C(=O)Cc1ccccc1 (stereo unspecified) was tested, and the Potency was “inactive”. For C[C@@H]1CN([C@H](C)CO)C(=O)CCCn2nncc2CO[C@@H]1CN(C)C(=O)OCc1ccccc1, the Potency was “inactive”. With CC1(C)C(C=C(Cl)Cl)C1C(=O)N(Cc1ccc(Cl)cc1)C1CCS(=O)(=O)C1 (stereo unspecified) the Potency was 8.91 µM (active). In the case of Cc1ccc(NC(=O)[C@H](Cc2ccccc2)NC(=O)CC[C@H]2O[C@@H](n3ccc(=O)[nH]c3=O)[C@H](O)[C@@H]2O)cc1C, the Potency is reported as “inactive”. With O=C(OCCOc1ccccc1Cl)c1cc(S(=O)(=O)N2CCCCC2)ccc1N1CCOCC1 the Potency was 4.47 µM (active). With C[C@@H]1CN([C@@H](C)CO)S(=O)(=O)c2ccc(-c3ccc(C(=O)N(C)C)cc3)cc2O[C@@H]1CN(C)Cc1ccccc1C(=O)O the Potency was “inactive”. For Cc1ccc(NC(=S)N/N=C2/CCCc3c(C)cc(C)cc32)cc1, the Potency was “inactive”. In the case of OC(COc1ccc(Br)cc1)CN1CCCC1 (stereo unspecified), the Potency is reported as “inactive”. For CCOc1ccc(C(=O)Nc2ccc3nc4c(c(Nc5ccccc5OC)c3c2)CCCC4)cc1, the Potency was “inactive”. CC1(C(=O)NS(=O)(=O)c2cccc(F)c2)CCN1C(=O)Cc1ccc(Cl)cc1Cl (stereo unspecified) was tested, and the Potency was “inactive”. In the case of O=C(NCc1ccc(Cl)cc1)NCc1ccc(Cl)cc1, the activity change, negative = inhibition is reported as -0.855% [at 7.66 µM]. In the case of CCOn1c(SC(C)C)nc2ccccc2c1=O, the Potency is reported as “inactive”. CCN1CCN(CCNC(=O)c2ccc3c(c2)NC(=O)/C(=C\c2cccc(Cl)c2)S3)CC1 was tested, and the Potency was “inactive”. In the case of O=S(=O)(c1ccc2nc(N3CCN(c4cccc(Cl)c4)CC3)ccc2c1)N1CCCCC1, the Potency is reported as “inactive”. In the case of CCN1C(=O)[C@@H]2[C@@H]3CN(S(=O)(=O)c4ccccc4C)[C@@H](c4ccc(Cl)cc4)[C@@H]3C(=O)C[C@@H]2C1=O, the Potency is reported as “inactive”. In the case of CCCNc1ncnc2c1c(-c1ccccc1)cn2-c1ccc(OCC)cc1, the Potency is reported as 3.16 µM (active). In the case of NS(=O)(=O)c1ccc(CCNc2nc(C(F)(F)F)nc3ccccc23)cc1, the Potency is reported as “inactive”. Cc1ccc(-n2ncc3c2ncn2nc(-c4ccco4)nc32)c(C)c1 was tested, and the Potency was “inactive”. With C[C@@H]1CN([C@H](C)CO)C(=O)CCCn2cc(nn2)CO[C@H]1CN(C)S(C)(=O)=O the Potency was “inactive”. In the case of CCOC(=O)N/N=C/c1cn(Cc2ccccc2Cl)c2ccccc12, the Potency is reported as 7.94 µM (active). With CN1CCN(CCNC(=O)Nc2ccc([N+](=O)[O-])cc2)CC1 the Potency was “inactive”. CCCN(CC(=O)Nc1ccccc1C)C(=O)c1cc(=O)[nH]c2ccccc12 was tested, and the Potency was “inactive”. In the case of COc1cccc(-c2cc3nc(NCc4ccccc4OC)n(C)c(=O)c3s2)c1, the Potency is reported as “inactive”. In the case of CC(C)(C)c1ccc(S(=O)(=O)NC(=O)C2(C)CCN2C(=O)CC2CC2)cc1 (stereo unspecified), the Potency is reported as “inactive”. COc1cccc(CNc2nc(C(F)(F)F)nc3ccccc23)c1 was tested, and the Potency was 10 µM (active). Cc1cccc(N2CC(C(=O)Nc3ccccc3N3CCCC3)CC2=O)c1C (stereo unspecified) was tested, and the Potency was “inactive”. In the case of CCN1CCCC1CNC(=O)c1ccc2c(c1)NC(=O)/C(=C\c1ccccc1F)S2 (stereo unspecified), the Potency is reported as 11.2 µM (active). In the case of O=C(CNC(=O)N1CC(=O)Nc2ccccc21)Nc1ccc(Br)cc1F, the Potency is reported as “inactive”. With Cc1ccc(OCCOc2cccc(/C=N/NC(N)=O)c2)cc1 the Potency was “inactive”. CCCS(=O)(=O)NC(=O)C1(C)CCN(C(=O)c2sccc2C)C1 (stereo unspecified) was tested, and the Potency was “inactive”. For O=C(NCc1ccccc1)C1CNCC(C(=O)NCc2ccccc2)C1 (stereo unspecified), the Potency was “inactive”. With CCCC(=O)C1CCN(Cc2ccccc2)CC1 the Potency was “inactive”. For CCOc1ccc(NC(=O)CSc2c3c(nc4ccccc24)CCCC3)cc1, the Potency was “inactive”. With CC1=C(C(=O)N2CCOCC2)CC(CC(=O)NCc2cccc3ccccc23)C(=O)N1CCC1=CCCCC1 (stereo unspecified) the Potency was “inactive”. With COCCNC(=O)c1ccccc1-c1nc(-c2ccccc2Cl)no1 the Potency was “inactive”. CC1=NN(C(=O)c2ccc(Br)cc2)C(O)(c2ccccc2)C1 (stereo unspecified) was tested, and the Potency was 1.12 µM (active). With Cc1ccccc1-c1ccc2c(c1)O[C@@H](CN(C)Cc1ccc(C(=O)O)cc1)[C@@H](C)CN([C@H](C)CO)S2(=O)=O the Potency was “inactive”. With O=C(OCc1cn([C@H]2C[C@H](c3ccccc3)N(C(=O)c3cccs3)C[C@@H]2O)nn1)c1ccccc1 the Potency was “inactive”. Cc1sc2ncnc(SCC(=O)NC3CCS(=O)(=O)C3)c2c1C (stereo unspecified) was tested, and the Potency was “inactive”. For CC1(C(=O)NS(=O)(=O)c2cccc(F)c2)CCN1C(=O)Cc1cc(F)ccc1F (stereo unspecified), the Potency was “inactive”. In the case of O=S(=O)(c1cccc(C(F)(F)F)c1)N1c2ccccc2-n2cccc2C1c1cccnc1 (stereo unspecified), the Potency is reported as 10 µM (active). With COc1ccc(NC(=O)CSc2nccn2Cc2ccc3c(c2)OCO3)cc1 the Potency was “inactive”. For CCCNC(=O)C[C@@H]1CC[C@@H]2[C@H](COC[C@H](O)CN2C(=O)c2cc(Cl)cc(Cl)c2)O1, the Potency was “inactive”. For Cc1ccccc1CN1C(=O)CSCC1(C)C(=O)Nc1c(C)cccc1C (stereo unspecified), the Potency was “inactive”. For Cc1nnc(NCCO)c2ccccc12, the Potency was “inactive”. O=C1CCC(=O)N1CCC(=O)N(C(=O)NC1CCCCC1)C1CCCCC1 was tested, and the Potency was “inactive”. With CCCS(=O)(=O)NC(=O)C1(C)CCCN(C(=O)c2cccs2)C1 (stereo unspecified) the Potency was “inactive”. For O=C(COC(=O)c1ccc(S(=O)(=O)N2CCCCCC2)cc1)Nc1ccccc1C(F)(F)F, the Potency was “inactive”. In the case of Cc1cc(Cl)ccc1NC(=O)Cc1ccc(NC(=O)N2CCCCc3ccccc32)cc1, the Potency is reported as “inactive”. CCc1cc(C(=O)c2ccc(OC)cc2)c(NC(=O)CN2CCN(C)CC2)s1 was tested, and the Potency was 4.47 µM (active). For CC=CCn1c(SCCCc2ccccc2)nc2c1c(=O)[nH]c(=O)n2C, the Potency was “inactive”. For CCOc1ccc(-c2noc(CCC(=O)NC3CCCC3)n2)cc1OC, the Potency was “inactive”. With C[C@H](CO)N1C[C@H](C)[C@@H](CN(C)C(=O)c2cnccn2)Oc2ncc(Br)cc2C1=O the Potency was “inactive”. With O=C(NCCC1CCCCN1S(=O)(=O)c1ccc(F)cc1)C(=O)NC1CC1 (stereo unspecified) the Potency was “inactive”. For O=C1c2ccccc2C(c2nc3ccccc3[nH]2)N1c1ccccc1 (stereo unspecified), the Potency was “inactive”. In the case of O=S(=O)(O)c1nc2ccccc2n1Cc1ccc(Cl)cc1Cl, the Potency is reported as 10 µM (active). For COc1cc(C(C)=O)ccc1OC(=O)CN1C(=O)c2ccccc2C1=O, the Potency was “inactive”. For Fc1cccc(Cc2noc(CN3CCN(c4cnccn4)CC3)n2)c1, the Potency was “inactive”. For CCCCN(Cc1ccccc1)C(=O)C1CCN(Cc2sccc2C)CC1, the Potency was 7.08 µM (active). In the case of CC(Sc1ccc(S(=O)(=O)N2CCN(C)CC2)cn1)C(=O)NC1CCCC(C)C1C (stereo unspecified), the Potency is reported as “inactive”. CCc1ccccc1OCC(=O)Nc1ccc(C)c(S(=O)(=O)N2CCCCCC2)c1 was tested, and the Potency was 8.91 µM (active). For CN(Cc1c(F)cccc1Cl)C(=O)COC(=O)Cn1cnc2ccccc2c1=O, the Potency was “inactive”. For Cc1nc(NC(=O)c2ccc3c(c2)OCCO3)ccc1Br, the Potency was “inactive”. In the case of COc1cccc(-c2nc(CS(=O)(=O)CC(=O)NCCc3ccc(OC)c(OC)c3)c(C)o2)c1, the Potency is reported as “inactive”. With CN1CCN(c2ncc3c(n2)CC(c2ccccc2F)CC3=O)CC1 (stereo unspecified) the Potency was 3.98 µM (active). For Cc1ccc(S(=O)(=O)CCC(=O)OCC(=O)N(C)Cc2ccccc2)cc1, the Potency was “inactive”. O=c1[nH][nH]c2c1[C@H](c1ccc(Cl)cc1)O[C@H](CCc1ccccc1)C2 was tested, and the Potency was 10 µM (active). With COc1ccccc1-n1c(SCC(=O)Nc2ccc(Cl)cc2)nc(O)c(Cc2ccccc2)c1=O the Potency was “inactive”. For O=C(Cc1ccc([N+](=O)[O-])cc1)NCCS(=O)(=O)N1CCN(c2ccccc2)CC1, the Potency was “inactive”. With CC1(C(=O)NS(=O)(=O)c2cccs2)CCN1C(=O)Cc1ccc(-c2ccccc2)cc1 (stereo unspecified) the Potency was “inactive”. For CCCN(CC(=O)Nc1ccccc1C)C(=O)c1ccc(OCC(=O)N2CCOCC2)c(OCC)c1, the Potency was “inactive”. With COc1ccc(C(=O)Nc2sc(C)c(C)c2CN2CCOCC2)cc1 the Potency was “inactive”. COc1cc(SC)ccc1C(=O)NCCOc1ccccc1Cl was tested, and the Potency was “inactive”. CN(C)CCCN(C(=O)c1ccc(S(=O)(=O)N2CCCCCC2)cc1)c1nc2cc3c(cc2s1)OCCO3 was tested, and the Potency was 11.2 µM (active). With COCCN(C(=S)Nc1ccccc1OC)C1CCN(C(C)C)CC1 the Potency was “inactive”. For CCCCN(CC)CCCNC(=O)CS(=O)(=O)Cc1nc(-c2cccc(OC)c2)oc1C, the Potency was “inactive”. COC(=O)c1ccc2nc(-c3cccc(Br)c3)c(Cc3ccc(OC)cc3C)n2c1 was tested, and the Potency was “inactive”. Cc1ccccc1N1CCN(S(=O)(=O)c2ccc3ccccc3c2)CC1 was tested, and the Potency was 10 µM (active). For Cc1cc(C(=O)N2CCCC2(C)C(=O)O)c(C)o1 (stereo unspecified), the Potency was “inactive”. O=[N+]([O-])c1ccc(C(S(=O)(=O)Cc2ccccc2)S(=O)(=O)Cc2ccccc2)cc1 was tested, and the Potency was “inactive”. Cc1cccc(C(=O)NC(=S)N(C)C2CCCCC2)c1 was tested, and the Potency was “inactive”. With CCOC1=C2[C@@H](CN(S(=O)(=O)c3ccc(C)cc3)[C@H]2c2ccccc2F)[C@H]2C(=O)N(Cc3ccccc3)C(=O)[C@H]2C1 the Potency was “inactive”. With Oc1c(CN2CCN(c3ccc(F)cc3)CC2)cc(Cl)c2cccnc12 the Potency was 2.51 µM (active). In the case of O=C(OCCOc1ccccc1F)c1cc(S(=O)(=O)N2CCOCC2)ccc1F, the Potency is reported as “inactive”. With CN(C)C(CNC(=O)c1cccc(S(=O)(=O)Nc2ccc(Br)cc2)c1)c1ccco1 (stereo unspecified) the Potency was 12.6 µM (active).
